Many of the other results were omitted from the sample, so the strongest signals are more common in it than they were.
Tests used:
Test in all cases: glycan array binding signal (z-score within array); higher = stronger binding
Conditions in all cases: glycan notation: IUPAC condensed, linker removed
[1] = target: GlcA(b1-3)GlcNAc
Summary of the method: (§1)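 From the Consortium for Functional Glycomics database, 3228 arrays were curated, keeping only those whose protein sequence was available. Binding is given as a within-array Z-score averaged across arrays sharing a protein sequence and across linkers. Negative Z-scores can be read as non-binding.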

[2] = target: GlcNAc(a1-4)Gal(b1-4)GalNAc
Summary of the method: as §1

[3] = target: GlcNAc(a1-4)Gal(b1-4)GlcNAc(b1-3)Gal(b1-4)GlcNAc(b1-3)Gal(b1-4)GlcNAc
Summary of the method: as §1

[4] = target: GlcNAc(b1-3)Gal(b1-4)GlcNAc(b1-3)Gal(b1-4)GlcNAc(b1-2)Man(a1-3)[GlcNAc(b1-3)Gal(b1-4)GlcNAc(b1-3)Gal(b1-4)GlcNAc(b1-2)Man(a1-6)]Man(b1-4)GlcNAc(b1-4)GlcNAc
Summary of the method: as §1

[5] = target: GlcNAc(b1-3)Gal(b1-4)GlcNAc(b1-3)Gal(b1-4)GlcNAc(b1-3)Gal(b1-4)GlcNAc(b1-2)Man(a1-3)[GlcNAc(b1-3)Gal(b1-4)GlcNAc(b1-3)Gal(b1-4)GlcNAc(b1-3)Gal(b1-4)GlcNAc(b1-2)Man(a1-6)]Man(b1-4)GlcNAc(b1-4)GlcNAc
Summary of the method: as §1

[6] = target: GlcNAc(b1-3)Gal(b1-4)GlcNAc(b1-3)Gal(b1-4)GlcNAc(b1-3)Gal(b1-4)GlcNAc(b1-3)Gal(b1-4)GlcNAc(b1-2)Man(a1-3)[GlcNAc(b1-3)Gal(b1-4)GlcNAc(b1-3)Gal(b1-4)GlcNAc(b1-3)Gal(b1-4)GlcNAc(b1-3)Gal(b1-4)GlcNAc(b1-2)Man(a1-6)]Man(b1-4)GlcNAc(b1-4)[Fuc(a1-6)]GlcNAc
Summary of the method: as §1

[7] = target: GlcNAc(b1-3)Gal(b1-4)GlcNAc(b1-3)Gal(b1-4)GlcNAc(b1-3)Gal(b1-4)GlcNAc(b1-3)Gal(b1-4)GlcNAc(b1-2)[GlcNAc(b1-3)Gal(b1-4)GlcNAc(b1-3)Gal(b1-4)GlcNAc(b1-3)Gal(b1-4)GlcNAc(b1-3)Gal(b1-4)GlcNAc(b1-6)]Man(a1-6)[GlcNAc(b1-3)Gal(b1-4)GlcNAc(b1-3)Gal(b1-4)GlcNAc(b1-3)Gal(b1-4)GlcNAc(b1-3)Gal(b1-4)GlcNAc(b1-2)Man(a1-3)]Man(b1-4)GlcNAc(b1-4)[Fuc(a1-6)]GlcNAc
Summary of the method: as §1

[8] = target: GlcNAc(b1-3)Gal(b1-4)GlcNAc(b1-6)[Gal(b1-3)]GalNAc
Summary of the method: as §1

[9] = target: GlcNAc(b1-4)GlcNAc
Summary of the method: as §1

[10] = target: GlcNAc(b1-4)GlcNAc(b1-4)GlcNAc(b1-4)GlcNAc(b1-4)GlcNAc
Summary of the method: as §1

[11] = target: Kdn(a2-6)Gal(b1-4)GlcNAc
Summary of the method: as §1

[12] = target: Man(a1-6)Man
Summary of the method: as §1

[13] = target: Neu5Ac(a2-3)Gal(b1-3)GlcNAc(b1-3)Gal(b1-4)GlcNAc
Summary of the method: as §1

[14] = target: Neu5Ac(a2-3)Gal(b1-3)[Fuc(a1-4)]GlcNAc(b1-3)Gal(b1-3)[Fuc(a1-4)]GlcNAc
Summary of the method: as §1

[15] = target: Neu5Ac(a2-3)Gal(b1-3)[GlcNAc(b1-6)]GalNAc
Summary of the method: as §1

[16] = target: Neu5Ac(a2-3)Gal(b1-4)GlcNAc(b1-2)Man(a1-3)[GlcNAc(b1-4)][Neu5Ac(a2-3)Gal(b1-4)GlcNAc(b1-2)Man(a1-6)]Man(b1-4)GlcNAc(b1-4)GlcNAc
Summary of the method: as §1

[17] = target: Neu5Ac(a2-3)[GalNAc(b1-4)]Gal(b1-4)GlcNAc
Summary of the method: as §1

[18] = target: Neu5Ac(a2-6)Gal
Summary of the method: as §1

[19] = target: Neu5Ac(a2-6)Gal(b1-4)GlcNAc(b1-2)Man
Summary of the method: as §1

[20] = target: Neu5Ac(a2-6)Gal(b1-4)GlcNAc(b1-3)Gal(b1-4)GlcNAc(b1-3)Gal(b1-4)GlcNAc
Summary of the method: as §1

[21] = target: Neu5Ac(a2-6)Gal(b1-4)GlcNAc(b1-3)Gal(b1-4)GlcNAc(b1-3)Gal(b1-4)GlcNAc(b1-2)Man(a1-3)[Neu5Ac(a2-6)Gal(b1-4)GlcNAc(b1-3)Gal(b1-4)GlcNAc(b1-3)Gal(b1-4)GlcNAc(b1-2)Man(a1-6)]GalNAc
Summary of the method: as §1

[22] = target: Neu5Ac(a2-8)Neu5Ac(a2-3)Gal(b1-4)GlcNAc
Summary of the method: as §1

[23] = target: Neu5Ac(a2-8)Neu5Ac(a2-3)[GalNAc(b1-4)]Gal(b1-4)Glc
Summary of the method: as §1

[24] = target: Neu5Ac(a2-8)Neu5Ac(a2-8)Neu5Ac(a2-3)[Gal(b1-3)GalNAc(b1-4)]Gal(b1-4)Glc
Summary of the method: as §1

[25] = target: Neu5Ac(a2-8)Neu5Gc(a2-3)Gal(b1-4)GlcNAc
Summary of the method: as §1

[26] = target: Neu5Ac(b2-6)GalNAc
Summary of the method: as §1

[27] = target: Neu5Gc(a2-3)Gal(b1-3)GlcNAc
Summary of the method: as §1

[28] = target: Neu5Gc(a2-8)Neu5Gc(a2-3)Gal(b1-4)GlcNAc(b1-3)Gal(b1-4)GlcNAc
Summary of the method: as §1

B1: PX9961C-bth-497-22-497 (Bacteroides thetaiotaomicron) (protein)
chain: DWLDLNTTSSVETGQAIVTLDDAQIALNGIYRLASGHSYYGDNYWYYGDCRAADVQARITKGDGKRVSPYYEYNVLASDNLNIVLPWNTVYKVIRQTNNLIQKIESGSIQSSDTKELNRIKSEALVMRGLSLFNLTRLFGMPYTNDKGASLGVPIETSPSDPTHKPSRSTVAQCYEQVVSDMSNALSGLRQETSNGYINYWAAQALLSRVYLNMGEYQKAYDAATDVIKNNGGRYQLYSYEEYPNVWGQDFQSESLFELYITLSEPSGGTGGEGAPMVYANEATVDWNNLILSEDFLNLLNEDPKDVRHCLTKESVIENNTGLPAAAMHEKVYLAKFPGKTGDDPKTNNICIIRLSEVYLNAAEAGLKKGTDIEEAQGYLNDIISRRTTDTSQQVSTETFTLDRILKERRKELVGEGEVFYDYLRNGLAIERKGSWHLETLKASNAQKIEATDLRIALPIPQSEIDANPNIQQNPR
- glycan array binding signal (z-score) [1]: 0.671
- glycan array binding signal (z-score) [2]: -0.269
- glycan array binding signal (z-score) [3]: 0.15
- glycan array binding signal (z-score) [4]: 1.6
- glycan array binding signal (z-score) [5]: 0.098
- glycan array binding signal (z-score) [6]: 2.24
- glycan array binding signal (z-score) [7]: -0.034
- glycan array binding signal (z-score) [8]: 1.56
- glycan array binding signal (z-score) [9]: -0.2
- glycan array binding signal (z-score) [10]: -0.492
- glycan array binding signal (z-score) [11]: -0.057
- glycan array binding signal (z-score) [12]: -0.481
- glycan array binding signal (z-score) [13]: 0.993
- glycan array binding signal (z-score) [14]: 2.16
- glycan array binding signal (z-score) [15]: -0.029
- glycan array binding signal (z-score) [16]: -0.279
- glycan array binding signal (z-score) [17]: -0.469
- glycan array binding signal (z-score) [18]: 0.311
- glycan array binding signal (z-score) [19]: -0.411
- glycan array binding signal (z-score) [20]: -0.506
- glycan array binding signal (z-score) [21]: 0.689
- glycan array binding signal (z-score) [22]: -0.198
- glycan array binding signal (z-score) [23]: -0.361
- glycan array binding signal (z-score) [24]: -0.241
- glycan array binding signal (z-score) [25]: 13.7
- glycan array binding signal (z-score) [26]: -0.424
- glycan array binding signal (z-score) [27]: -0.496
- glycan array binding signal (z-score) [28]: 0.531
